Measured values published in PubChem BioAssay (EPA / NIEHS).
“And” between values parts separate entries of the source, which are not always exact repeats. Equal entries are not always repeated. The source made the active and inactive calls. Rule for the calls: active = hit-call score of the fitted dose curve at least 0.9, where 1 is the maximum; inactive = score below 0.9.

These compounds were tested on Monokine induced gamma interferon (MIG), CXCL9 (gene 4283) (assay: BSK_KF3CT_MIG: BioMAP Diversity Plus: KF3CT Assay for Monokine induced gamma interferon (MIG) Biomarker Activity (AID 2284248)). Conditions: primary human keratinocytes with fibroblasts.
Method: BSK_KF3CT is a cell-based, multiplexed-readout assay that uses keratinocytes and foreskin fibroblasts, a human skin primary cell co-culture, with measurements taken at 24 hours after chemical dosing in a 96-well plate.BSK_KF3CT_MIG is an assay component measured in the BSK_KF3CT assay. It measures MIG antibody related to regulation of gene expression using ELISA technology.Data from the assay component BSK_KF3CT_MIG was analyzed at the endpoint, BSK_KF3CT_MIG, in the positive analysis fitting direction relative to DMSO as the negative control and baseline of activity. Using a type of binding reporter, gain or loss-of-signal activity can be used to understand protein changes. To generalize the intended target to other relatable targets, this assay endpoint is annotated to the 'cytokine' intended target family, where the subfamily is 'chemotactic factor'.
The levels of cell surface (or secreted, indicated by the prefix "s") biomarker endpoints were measured by ELISA. Overt cytotoxicity to cells in confluent adherent cultures (all systems other than the BT system) was assessed by measuring total protein levels using sulforhodamine B (SRB) staining in parallel cultures at the time of biomarker measurements, indicated as SRB endpoints. For proliferation assays for adherent cell types, individual cell types are cultured at sub-confluence and relative cell numbers quantified by SRB staining at time points optimized for each system (48 h: 3C and CASM3C systems; 72 h: BT and HDF3CGF systems; 96 h: SAg system). SRB was performed by staining cells with 0.1% SRB after fixation with 10% TCA and reading wells at 560 nm.Viability and proliferation of PBMC (T cells) was quantified by Alamar Blue reduction for the SAg and BT systems. For PBMC viability (referred to as PBMC Cytotoxicity within the assay endpoint names), cells were plated (75,000/well in a 96-well plate) and then chemical samples added for 1 h before addition of activators, SEB and TSST-1 (20 ng/mL final concentration each). Cells were incubated for 90 h. Then, Alamar Blue (20 uL/well) (Invitrogen, Cat DAL1100) was added for 6 h, and the plates were read with a fluorescence microplate reader at 546/580 nm (excitation/emission). For PBMC proliferation, cells were plated and activated as above but incubated for only 16 h prior to addition of Alamar Blue. Plates were read after 6 h.

Q: How did the outcome turn out when `CC(C)CCCC(C)(C)O` was run?
A: inactive

Q: How did the outcome turn out when `C=C(C)C(=O)OCCC(F)(F)C(F)(F)C(F)(F)C(F)(F)C(F)(F)C(F)(F)C(F)(F)C(F)(F)F` was run?
A: inactive

Q: How did the outcome turn out when `O=C(O)C(F)(F)OC(F)(F)C(F)(F)OC(F)(F)C(F)(F)C(F)(F)C(F)(F)F` was run?
A: inactive

Q: `CCn1cc(C(=O)O)c(=O)c2ccc(C)nc21` was tested. Which outcome did it give?
A: inactive

Q: For `CCCCN(CCO)CCO`, which outcome is on record?
A: inactive

Q: Which outcome does the source give for `CC(=O)c1ccc(C)cc1` here?
A: inactive

Q: For `C=C(F)C(=O)OC(C(F)(F)F)C(F)(F)F`, which outcome is on record?
A: inactive

Q: For `CCCO[Si](OCCC)(OCCC)OCCC`, which outcome is on record?
A: inactive

Q: For `CC(C)(CO)CO`, which outcome is on record?
A: inactive

Q: How did the outcome turn out when `O=C(O)C(F)(F)C(F)(F)C(F)(F)C(F)(F)C(F)(F)C(F)(F)C(F)(F)C(F)F` was run?
A: inactive

Q: Which AC50 does the source give for `OCC(F)(OC(F)(F)C(F)(OC(F)(F)C(F)(F)C(F)(F)F)C(F)(F)F)C(F)(F)F` (stereo not drawn) here?
A: 5.41 µM (active) and 3.33 µM (active)

Q: Which outcome does the source give for `O=S(=O)(O)C(F)(F)C(F)(F)OC(F)(F)C(F)(F)F` here?
A: inactive

Q: For `c1ccc(OCCOc2ccccc2)cc1`, which outcome is on record?
A: inactive
